Source: PubChem BioAssay (NCATS)
Values joined by “and” are separate entries in the source; they are usually repeats but may differ in a detail not shown here. Identical values can stand only once. Records with an inconclusive call do not appear. Active and inactive are the calls of the source. Unless noted, the call rests on the fitted dose curve; in most records, active means well fitted curve in the direction sought with a large enough effect; inconclusive means small, poorly fitted or top-dose-only effect, or another doubt; inactive means no such curve, though single readings can be large; an effect the other way counts as inactive or inconclusive.

Assays:
[1] = qHTS for compounds that reverse cellular toxicity of Amyloid beta (A-beta) peptide in yeast: LOPAC Validation Assay (AID 720559); conditions: yeast expressing A-beta; Potency: rescue of growth toxicity; series mostly up to 46.1 µM;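 further: plate controls were DMSO for no effect and equimolar ferric chloride plus clioquinol rescue for full effect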
Outline: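 Yeast expressing toxic A-beta grown with pinned compounds at 30 C for 48 hr. Growth measured as absorbance at 600 nm; data normalized to DMSO and to an equimolar FeCl3/clioquinol mixture as positive control.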

[2] = qHTS for Activators of Parkin Expression: LOPAC Validation Assay (NLuc Reporter) (AID 720572;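 further: 0% = DMSO and 100% = positive control compound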); conditions: Parkin promoter NanoLuc reporter cells, luminescence; series mostly up to 46.1 µM
Outline: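 Neuronal cells with a Parkin promoter-driven FLuc/NLuc coincidence reporter were treated 24 h at 37 C in 7-point dose response (LOPAC). NLuc luminescence read after FLuc; signals normalized to DMSO and positive control (100%).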

[3] = qHTS for Activators of Parkin Expression: LOPAC Validation Assay (FLuc Reporter) (AID 720573;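 further: 0% = DMSO and 100% = positive control compounds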); conditions: Cell line, PRKN promoter firefly luciferase reporter; series mostly up to 46.1 µM
Outline: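 Neuronal cell line stably expressing FLuc/NLuc coincidence reporter under the Parkin promoter, 1,500 cells/well, dosed 24 h after seeding in 7-point series for 24 h at 37 C. FLuc luminescence read; normalized to DMSO and positive control (100%).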

[4] = target: T1, Hexokinase-4 (Homo sapiens) + Glucokinase regulatory protein (Homo sapiens) (UniProt P35557+Q14397); assay: qHTS assay for inhibitors of recombinant human GCK-GKRP interaction: Diaphorase-coupled assay (AID 743205); conditions: G6PDH/diaphorase resorufin fluorescence; series mostly up to 57.5 µM
T1 sequence (P35557 whole entry, looked up): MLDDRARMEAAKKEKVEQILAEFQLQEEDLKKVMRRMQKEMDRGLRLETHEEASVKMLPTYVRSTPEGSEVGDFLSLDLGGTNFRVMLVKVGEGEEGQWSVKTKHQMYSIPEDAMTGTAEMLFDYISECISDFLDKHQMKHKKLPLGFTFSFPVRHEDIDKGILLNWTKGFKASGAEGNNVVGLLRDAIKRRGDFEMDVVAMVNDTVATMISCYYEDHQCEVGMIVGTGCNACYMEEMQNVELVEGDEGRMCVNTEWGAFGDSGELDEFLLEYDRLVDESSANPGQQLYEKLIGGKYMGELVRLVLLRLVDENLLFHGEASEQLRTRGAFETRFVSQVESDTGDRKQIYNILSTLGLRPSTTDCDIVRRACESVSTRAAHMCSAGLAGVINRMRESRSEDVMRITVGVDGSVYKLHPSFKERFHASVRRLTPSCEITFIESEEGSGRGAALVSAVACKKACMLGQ
T1 sequence (Q14397 whole entry, looked up): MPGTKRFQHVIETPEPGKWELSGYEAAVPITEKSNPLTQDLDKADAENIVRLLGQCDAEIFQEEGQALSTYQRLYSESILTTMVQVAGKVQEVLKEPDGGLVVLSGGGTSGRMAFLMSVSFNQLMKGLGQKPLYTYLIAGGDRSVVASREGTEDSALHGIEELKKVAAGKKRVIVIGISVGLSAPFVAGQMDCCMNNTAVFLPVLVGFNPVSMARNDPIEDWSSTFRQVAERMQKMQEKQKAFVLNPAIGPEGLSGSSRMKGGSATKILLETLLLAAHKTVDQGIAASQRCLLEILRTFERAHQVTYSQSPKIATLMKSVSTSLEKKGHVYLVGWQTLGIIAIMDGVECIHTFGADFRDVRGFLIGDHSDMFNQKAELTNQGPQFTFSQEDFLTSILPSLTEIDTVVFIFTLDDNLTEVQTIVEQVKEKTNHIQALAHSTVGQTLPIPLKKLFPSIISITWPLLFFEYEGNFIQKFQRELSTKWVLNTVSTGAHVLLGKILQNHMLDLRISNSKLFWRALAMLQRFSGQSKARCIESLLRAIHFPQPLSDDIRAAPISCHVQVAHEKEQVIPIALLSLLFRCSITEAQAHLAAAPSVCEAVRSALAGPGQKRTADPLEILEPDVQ
Outline: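 Compounds pre-incubated 20 min with substrate, then 10 nM GST-GCK with 10 nM FLAG-GKRP added. GCK activity coupled via G6PDH and diaphorase to resorufin (5 mM glucose, 0.4 mM ATP, 0.15 mM NADP+, pH 7.6), read kinetically over 30 minutes at Ex 525/Em 590 nm.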

[5] = target: T1, Hexokinase-4 (Homo sapiens) + Glucokinase regulatory protein (Homo sapiens); assay: qHTS assay for inhibitors of recombinant human GCK-GKRP interaction: ADP-Glo assay (AID 743206); conditions: ADP-Glo luminescence, 60 min; series mostly up to 76.9 µM;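 further: plate controls were DMSO plus enzyme for no effect and no enzyme for full effect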
Outline: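 GST-GCK and FLAG-GKRP (15 nM each in the dispensed mix, with 2 uM S6P) react with 0.4 mM ATP and 5 mM glucose (final) in Hepes pH 7.6 for 60 min at room temperature. ADP is measured by ADP-Glo luminescence.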

[6] = target: T1, Hexokinase-4 (Homo sapiens) + Glucokinase regulatory protein (Homo sapiens); assay: qHTS assay for inhibitors of recombinant human GCK-GKRP interaction: HTRF assay (AID 743207); conditions: recombinant GCK-GKRP HTRF binding, 60 min, with sorbitol-6-phosphate; series mostly up to 57.5 µM;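 further: 0% = DMSO with GCK present and -100% = DMSO wells lacking GCK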
Outline: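 HTRF binding of 5 nM GST-GCK and 5 nM FLAG-GKRP with 2 uM S6P in pH 7.1 Hepes buffer (MgCl2, KCl, DTT, Tween 20, BSA). Anti-FLAG XL665 and anti-GST donor added, 60 min at room temperature; 665/615 nm read, normalized to with- and without-GCK controls.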

[7] = qHTS assay for small molecule agonists of the antioxidant response element (ARE) signaling pathway measured by Nrf2-dependant transcriptional activity (AID 720636; active means well fitted curve in the direction sought with a large enough effect in the repeat runs; an effect the other way counts as inactive or inconclusive; further: potency means the concentration at half of the fitted maximal effect); conditions: ARE-luc HepG2, Nrf2 luciferase reporter, 16 h; series mostly up to 92.4 µM
Outline: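 Quantitative HTS format in HepG2 cells stably expressing an ARE-luciferase reporter; 16 hr compound treatment at 37 C, luciferase signal detected with ONE-Glo.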

[8] = qHTS assay for small molecule agonists of the antioxidant response element (ARE) signaling pathway measured by Nrf2-dependant transcriptional activity - cell viability counter screen (AID 720653; active means well fitted curve in the direction sought with a large enough effect in the repeat runs; an effect the other way counts as inactive or inconclusive; further: on the % scale 0 is the no-effect control and ±100 the full control effect); conditions: ARE-bla HepG2 viability, CellTiter-Glo ATP luminescence, 16 h; max response: hits give low values
Outline: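 ARE-bla HepG2 cells treated with compounds for 16 h at 37C; this counter screen measures viability as intracellular ATP by CellTiter-Glo luminescence after 30 min at room temperature.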

[9] = qHTS Assay for Identifying Gametocytocidal Compounds (AID 743244);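 further: on the % scale 0 is the no-effect control and ±100 the full control effect; actives lower the fluorescent signal which means gametocytes are killed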; conditions: P. falciparum 3D7 stage III-V gametocytes, alamarBlue, 72 h; max response: hits give low values
Outline: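 Stage III-V P. falciparum 3D7 gametocytes, 20,000 per well, were exposed to compounds for 72 h at 37C, 5% CO2. AlamarBlue was then added for 24 h and viability was read as fluorescence at Ex 525/Em 598 nm.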

[10] = qHTS assay for small molecule antagonists of the retinoid-related orphan receptor gamma (ROR-gamma) signaling pathway - cell viability counter screen (AID 720652; active means well fitted curve in the direction sought with a large enough effect in the repeat runs; an effect the other way counts as inactive or inconclusive;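 further: CHO reporter cells with doxycycline-induced ROR-gamma expression; compound exposure lasted 16 hr before ATP read; on the % scale 0 is the no-effect control and ±100 the full control effect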); conditions: RORgamma reporter cell line viability counter screen; series mostly up to 92.2 µM
Outline: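 Cytotoxicity is quantified via intracellular ATP (CellTiter-Glo luminescence) in doxycycline-induced CHO ROR response element-luciferase reporter cells treated with compound for 16 hr at 37 C, 5% CO2.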

O=P(O)(O)C(Cl)(Cl)P(=O)(O)O
inactive: Potency [1] | Potency [2] | Potency [3] | outcome [4] | Potency [5] | Potency [6]

CC(COc1ccc(/C=C/c2ccccc2)cc1)[N+](C)(C)C (centres undefined)
inactive: Potency [1] | Potency [2] | Potency [3] | outcome [4] | Potency [5] | Potency [6]

O=C(Nc1ccccc1)c1cc([N+](=O)[O-])ccc1Cl
active: Potency [7] 3.06 µM
inactive: Potency [1] | Potency [2] | Potency [3] | max response [8] -18.4% | outcome [4] | Potency [5] | max response [9] -5.62%

O=S(=O)(c1cccc2c(I)cccc12)N1CCCNCC1
inactive: Potency [1] | Potency [2] | Potency [3] | outcome [4] | Potency [5] | Potency [6]

CN1CCc2cc(O)c(O)cc2C(c2ccccc2)C1 (centres undefined)
inactive: Potency [1] | Potency [2] | Potency [3] | outcome [4] | Potency [5] | Potency [6]

COc1cc2nc(N3CCN(C(=O)OCc4ccccc4)C(C(=O)NC(C)(C)C)C3)nc(N)c2cc1OC (centres undefined)
inactive: Potency [1] | Potency [2] | Potency [3] | outcome [4] | Potency [5]

COc1ccc2c(c1)CCC1C2CC[C@@]2(C)C1CC[C@@H]2NCCCCCCN1C(=O)CCC1=O (some centres undefined)
inactive: Potency [1] | Potency [2] | Potency [3] | outcome [4] | Potency [5] | Potency [6]

N=c1ccn2c(n1)O[C@H]1[C@H](O)[C@@H](CO)O[C@H]12
inactive: Potency [1] | Potency [2] | Potency [3] | outcome [4] | Potency [5] | Potency [6] | max response [9] 8.89%

Cc1cc2c(cc1Cl)N(C(=O)Nc1ccc(Oc3cccnc3C)nc1)CC2
inactive: Potency [1] | Potency [2] | Potency [3] | outcome [4] | Potency [5] | Potency [6]

Fc1ccc(C(OCCCc2cnc[nH]2)c2ccc(F)cc2)cc1
inactive: Potency [1] | Potency [2] | Potency [3] | outcome [4] | Potency [5] | Potency [6]

CN1CCC[C@H]1c1cccnc1
inactive: Potency [1] | Potency [2] | Potency [3] | Potency [7] | Potency [10] | max response [8] -4.29% and -4.16% | outcome [4] | Potency [5] | Potency [6]

C=C[C@H]1CN2CC[C@@H]1C[C@@H]2[C@@H](O)c1ccnc2ccc(OC)cc12
inactive: Potency [1] | Potency [2] | Potency [3] | outcome [4] | Potency [5] | Potency [6]

CC(=O)SCC[N+](C)(C)C
inactive: Potency [1] | Potency [2] | Potency [3] | outcome [4] | Potency [5] | Potency [6] | max response [9] 9.88%
